# This is a sample that favours compounds with a hit; in the whole collection about 27% have one here.
# CYP2C9 activ: activators of human CYP2C9. 1.4% of 96,000 active. recombinant CYP2C9, luciferin-H conversion, luminescence; hits give high values; factor 1 = untreated enzyme, 0 = blocked. activation factor at 5 µM. P11712. AID 1024;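 active = activation factor of 2 or more for CYP2C9 at a 5 µM dose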;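 also: 0 = sulfaphenazole-blocked wells and 1 = vehicle-only wells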
# Target sequence (P11712 whole entry, looked up): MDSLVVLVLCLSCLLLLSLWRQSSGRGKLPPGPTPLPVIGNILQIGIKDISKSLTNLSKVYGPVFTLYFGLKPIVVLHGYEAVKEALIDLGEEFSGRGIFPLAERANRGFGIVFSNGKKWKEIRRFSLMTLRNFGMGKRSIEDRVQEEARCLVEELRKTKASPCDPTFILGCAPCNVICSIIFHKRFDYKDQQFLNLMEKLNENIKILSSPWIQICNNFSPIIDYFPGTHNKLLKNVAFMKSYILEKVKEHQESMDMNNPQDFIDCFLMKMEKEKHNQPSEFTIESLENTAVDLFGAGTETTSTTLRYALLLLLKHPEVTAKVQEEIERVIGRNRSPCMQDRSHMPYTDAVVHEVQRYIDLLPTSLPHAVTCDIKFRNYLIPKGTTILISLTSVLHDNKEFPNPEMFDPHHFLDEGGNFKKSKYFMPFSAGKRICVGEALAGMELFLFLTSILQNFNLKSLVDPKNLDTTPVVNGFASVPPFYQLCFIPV
# Cav32 inh: blocks human Cav3.2 T-type calcium channel; Cav3.2-expressing cells, Fluo-4 calcium fluorescence FDSS; hits give low values; O95180; B-score at 10 µM; 4% of 100,000 active; AID 449739;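 active = single-dose well whose peak fluorescence ratio is a statistical outlier from its plate by either plate-standardised score or position-corrected B-score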
# CYP2C9 inh: blocks human cytochrome P450 2C9. 20% of 96,000 active. CYP2C9 Supersomes, luciferin-H conversion, luminescence. inhibition, % at 5 µM;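 active = blocking of liver enzyme CYP2C9 beyond about 50% at 5 µM, limit read from the data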
# CYP2C19 inh: inhibitors of human CYP2C19; AID 778; inhibition, % at 5 µM; 21% of 96,000 active; CYP2C19 Supersomes, luciferin-H EGE luminescence, 30 min;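 active = CYP2C19 inhibition above a set limit at 5 µM in the primary screen, cut at about 50% in these data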;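 also: plate controls were negative control wells for no effect and 2.5 mM tranylcypromine positive control for full effect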
# CYP2C19 activ: cytochrome P450 2C19 (human) activation; activation factor at 5 µM; 96,000 tested, under 10 active; recombinant CYP2C19, luciferin-H EGE luminescence; hits give high values; 0 = fully inhibited enzyme, 1 = untreated enzyme; P33261;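 active = activation factor of at least 2 at 5 µM in the primary screen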;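 also: 0 = wells with 2.5 mM tranylcypromine and 1 = vehicle-only wells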
# Starred values were filed as active, the others as inactive; · = no result given.
SMILES,CYP2C9 activ,Cav32 inh,CYP2C9 inh,CYP2C19 inh,CYP2C19 activ
CCCCCCC(=O)Nc1ccc(C(=O)N2CCCC2)cc1,1.1,0.0391,-7.8,2.2,1
CCn1c(SCC(=O)c2[nH]c(C)c(C(C)=O)c2C)nnc1-c1cccs1,0.7,0.876,28.8,64.2*,0.4
CCn1c(C(=O)N2CCCC(C(=O)NCCc3ccc(C)cc3)C2)cc2sccc21 (configuration not stated),0.5,-3.79,50.0*,24.9,0.8
CCOc1cc(NC(=O)c2cnccn2)c(OCC)cc1NC(=O)c1ccc(OC)cc1,0.9,·,14.4,22.0,0.8
Nc1c(C(O)(C(F)(F)F)C(F)(F)F)ccc2ccccc12,·,-0.379,·,·,·
C=CCc1ccc(O)c(-c2cc(CC=C)ccc2O)c1,·,-5.02*,·,·,·
COc1ccc(C2(C(=O)NCc3ccco3)CCCC2)cc1OC,1,0.559,-2.8,23.3,0.8
O=C(CSc1nc2ccccc2o1)NCc1n[nH]c(=O)c2ccccc12,1.5,·,-50.4,-12.8,1.1
CCn1c(COc2cccc(OC)c2)nnc1SCC(=O)Nc1cc(OC)ccc1OC,1.1,0.504,-13.2,46.8,0.5
OC(CN1c2ccccc2Sc2ccccc21)Cn1nnc2ccccc21 (configuration not stated),0,-0.539,99.5*,99.6*,0
Cc1cnn(C(=S)NCC2CCCO2)c1 (configuration not stated),1,-0.187,0.4,55.7*,0.4
COCCCn1c(SCC(=O)Nc2cccc(C(=O)OC)c2)nnc1-c1ccncc1,0.2,0.437,79.4*,81.3*,0.2
O=C(Cn1ncn2c(cc3ccccc32)c1=O)NCCC1=CCCCC1,0.6,-0.979,40.7,99.3*,0
CCCn1c(SCC(=O)Nc2c(CC)cccc2CC)nnc1C(C)C,0.5,-0.0931,49.3,57.7*,0.4
CCCN1c2cccc3cccc(c23)S1(=O)=O,4.4*,-2.06,-336.3,89.9*,0.1
COc1cc(OC)c(C2CC(=O)N3CN(C)CSC3=C2C#N)cc1OC (configuration not stated),0.6,0.536,37.8,-2.4,1
O=C(CCCCn1c(=O)c2ccccc2n(Cc2ccc(F)cc2Cl)c1=O)NCc1ccco1,0.2,·,83.7*,88.2*,0.1
Cc1c(NC(=O)C(C)Sc2nc3ccccc3c(=O)n2CCO)c(=O)n(-c2ccccc2)n1C (configuration not stated),0.4,-0.135,57.7*,14.8,0.9
Cc1cccc(Oc2ccc(N)cc2)c1,0.7,·,29.1,83.8*,0.2
COc1ccc(OCCCn2c(=O)oc3ccccc32)cc1,·,-0.433,·,·,·
O=C(NCCC1=CCCCC1)NC12CC3CC(CC(C3)C1)C2,·,-3.21,·,·,·
CCOC(=O)c1cccc(NC(=O)CSc2nnc(-c3ccoc3C)n2CCOC)c1,0.1,0.287,89.0*,82.9*,0.2
Cn1c(O)c(C2=c3ccccc3=NC2=O)sc1=Nc1ccc(Cl)cc1,·,0.27,·,·,·
c1ccc(OCCOc2ncnc3ccccc23)cc1,0.7,-0.0121,25.4,60.3*,0.4
CCCc1cc(C(=O)Nc2cccc(C(C)=O)c2)no1,1,-0.43,2.4,21.9,0.8
SMILES,CYP2C9 activ,Cav32 inh,CYP2C9 inh,CYP2C19 inh,CYP2C19 activ
NC(=O)C1CCN(C2=C(Cl)C(=O)c3ccccc3C2=O)CC1,0.9,-0.681,12.3,16.7,0.8
Cc1ccc(CCNC(=O)Cn2cccc2)cc1,0.8,0.0819,22.5,76.5*,0.2
COc1ccc(NC(=O)c2ccco2)cc1NC(=O)c1ccc(Br)o1,0.6,-2.01,42.0,41.2,0.6
CS/C(=N\S(=O)(=O)c1cccs1)Nc1ccc(N2CCOCC2)cc1,0.9,·,5.0,2.2,1
CCC1(C)Cc2c(sc3nc4n(c(=O)c23)CCS4)CO1 (configuration not stated),0.5,0.0516,51.1*,63.9*,0.4
COc1cc(CNCCO)ccc1OC1CCCC1,1,1.4,-4.6,0.8,1
Cc1cccc(N2C(N)=C(C#N)C(C#N)(C#N)C2c2ccccc2)c1 (configuration not stated),0.5,·,54.7*,20.0,0.8
O=C(Nc1ccc2c(c1)CCC2)C1CCN(c2c3c(nc4ncnn24)CCC3)CC1,0.8,2.82*,20.4,11.6,0.9
CC1(C)Cc2c(C#N)c(N)sc(=S)c2CO1,0.3,·,67.6*,17.0,0.8
Oc1ccc(-c2nccc(-c3cccs3)n2)cc1,0.3,0.00771,67.5*,18.5,0.8
COCCn1c(CN(C)Cc2ccccc2)nc2c1c(=O)n(C)c(=O)n2C,0.5,1,46.8,11.3,0.9
CC1CCc2c(sc3ncnc(NCCCOC(C)C)c23)C1 (configuration not stated),0.1,-4.67,89.3*,98.2*,0
COc1ccc2[nH]c(=O)c(CN(Cc3ccccc3OC)Cc3nnnn3CC3CCCO3)cc2c1 (configuration not stated),0.6,-0.287,40.8,69.9*,0.3
CCCc1cc(=O)n2[nH]c(C)cc2n1,1.1,0.46,-6.8,-6.1,1.1
CS(=O)(=O)NCCSc1nnnn1-c1ccccc1,1.2,0.0271,-16.7,51.5*,0.5
CCc1ccccc1NC(=O)c1nnn(CC(=O)Nc2ccccc2C)c1N,1.3,-0.0435,-29.7,12.6,0.9
CC(C(=O)N1CCOCC1)(c1ccccc1)c1ccccc1,0.8,-0.729,24.4,93.5*,0.1
O=C(c1ccc2c(c1)OCO2)N(CC1CCCO1)C1(C(=O)NC2CCCC2)CCCCC1 (configuration not stated),0.5,-1.24,54.7*,50.6*,0.5
C=CCn1c(SCc2nc(N)nc(N(C)C)n2)nnc1-c1cccnc1,0.8,·,15.0,49.4,0.5
COc1ccc(NC(=O)C2CC2)cc1NS(=O)(=O)c1ccc(F)cc1,1,0.251,2.9,58.4*,0.4
CCOc1ccc(S(=O)(=O)Nc2cccnc2)cc1,0.3,0.068,65.7*,94.2*,0.1
CCSc1nnc(NC(=O)COc2ccc3ccccc3c2)s1,0.3,-0.48,68.1*,60.3*,0.4
O=C(NC1(C(F)(F)F)NC(=O)N(c2ccc(F)c(Cl)c2)C1=O)c1ccncc1 (configuration not stated),0,0.672,97.7*,82.4*,0.2
CC(C)C(NC(=O)C1CCCCC1)C(=O)NC1=NCCS1 (configuration not stated),0.9,0.669,11.9,19.7,0.8
CCCNC(=O)c1onc(CSc2ccc(Cl)cc2)c1C(=O)NCCC(C)C,·,-3.13,·,·,·
O=C1Nc2ccccc2/C1=N/c1sc2c(c1C(=O)NCCc1ccccc1)CCCC2,0.5,·,49.7,26.4,0.7
Cc1cc(C)c(NC(=O)/C(=C/c2ccco2)c2ccccc2)c(C)c1,0.3,-2.74,67.9*,76.8*,0.2
COc1ccc(CN/C(C)=C(/C#N)C(N)=O)cc1OC,0.9,0.791,6.2,11.5,0.9
O=C(c1ccc(CS(=O)(=O)c2ccc(Br)cc2)o1)N1CCN(C2CCCCC2)CC1,0.2,·,77.7*,-4.3,1

# Assay outcomes from PubChem.
